From PubChem BioAssay AID504941 (Broad Institute, 2011)
Among all 1,200 compounds or so, about 170 (14%) were called active. No rule for the calls is given here. A selection follows. Potency and affinity values are given separately.

Assay: E. coli Tat export inhibitors, dose response, cherry-pick, set 2, plate reader (AID 504941)
Settings: E. coli Tat transport reporter; series mostly up to 38 µM

outcome, inactive:
O=c1cc(O)nc[nH]1
CC1(C)CC(=O)C/C(=N\NC(=O)CCc2ccc(S(=O)(=O)N3CCOCC3)cc2)C1
CCc1ccc2c(CSc3nnnn3C)cc(=O)oc2c1
COc1cccc(COC(=O)C2CC(=O)N(Cc3ccco3)C2)c1OC (configuration not stated)
O=c1[nH]c(N2CCCCC2)nc2c1CCCC2
S=c1nc(-c2ccccc2Br)[nH][nH]1
CCOC(=O)N1CCN(c2ccc(C(=O)CC)cc2F)CC1
CN(C)c1nc(SCC#N)nc(N2CCOCC2)n1
CCCC(=O)NC1=C(C#N)C2(CCCC2)Cc2ccccc21
c1ccc(CC2=NCCN2)cc1
O=S(=O)(/N=C(/Nc1ccccc1)c1ccccc1)c1cccs1
O=C(Nc1cccc(NC(=O)c2ccco2)c1)c1ccccc1
N#Cc1ccccc1CSc1ccccn1
O=C1CCCN1Cc1ccccc1
COc1ccc(Cl)cc1S(=O)(=O)Nc1noc2ccccc12
Nc1ccccc1C(=O)NCC1(c2ccccc2)CCCC1
Cc1ccccc1Nc1nnc(C)c(=O)[nH]1
Cc1ccc(C(=O)N2CCCC(CCC(=O)NCc3ccc(F)c(F)c3)C2)cn1 (configuration not stated)
CCCc1cc(=O)oc2cc(OCC(=O)N(C)C)c(Cl)cc12
C#CCNC(=O)C1=C[C@H](c2csc3ccccc23)[C@@H](CCCO)[C@H](OCC)O1
COc1cc(OC)cc(C(=O)N(CN2CCCC2=O)c2ccccc2OC)c1
CCOCCCNC(=S)NCCNc1nc2ccc(C)cc2cc1C#N
Cc1ccsc1C1C(C#N)=C(N)OC2=C1C(=O)CC(C)C2 (configuration not stated)
CC(=O)N(Cc1ccc(F)cc1)c1cccc(C)c1C
Cc1ccc(NC(=O)C(c2ccc(Cl)cc2)N2CCCCC2)cc1 (configuration not stated)
Cc1cc(C(=O)N2CCN(c3ccccc3)CC2)no1
Cc1cc(C)n2nc(SC(C)C(=O)N3CC(C)OC(C)C3)nc2n1 (configuration not stated)
CC1=C(C#N)C(c2cn(-c3ccccc3)nc2-c2cccs2)C(C#N)=C(C)N1
Cc1nc2ncnn2c(C)c1CCC(=O)N1CCCCC1
CCNC(=O)OCC12CC3CC(CC(C3)C1)C2
CCOc1ccccc1NC(=O)NCc1ccc2c(c1)OCO2
O=C1CN(C(=O)COC(=O)c2cc(S(=O)(=O)N3CCOCC3)ccc2Cl)c2ccccc2N1
Cc1ccc(-c2n[nH]c3c2C(c2ccccc2)N(c2ccc(C(=O)O)cc2)C3=O)cc1 (configuration not stated)
COc1ccc(CN2CCN(C(=O)C3CCC(CNS(=O)(=O)c4ccccc4)CC3)CC2)c(OC)c1OC (configuration not stated)
Cc1nn(-c2ccccc2)c2nc3c(cc12)C(=O)CCC3
CC(=O)c1ccc(NC(=O)CSc2nc(N3CCOCC3)nc(N3CCOCC3)n2)cc1
COc1ccc(-n2c(Cc3cccn3C)nnc2SCC(=O)Nc2ccc(C(C)=O)cc2)cc1
Cc1ccc(-c2nc3ccccc3s2)cc1NC(=S)NC(=O)c1cccc2ccccc12
COc1ccc(-c2nc3ccccc3o2)cc1NC(=O)c1ccc(Br)o1
Cc1cc(NC(=O)C2CC2)ccc1NC(=O)c1cccs1
CC1=NN(c2ccccc2)C(=O)C1c1ccccc1 (configuration not stated)
O=C(NCCOC(=O)c1cccs1)c1cccnc1
CCOC(=O)CNS(=O)(=O)Cc1ccccc1
CCOC(=O)CNC(=O)c1ccccc1
Cc1cc2ncn(CCOc3ccccc3)c2cc1C
COc1ccc(/C=C(/NC(=O)c2cccc([N+](=O)[O-])c2)C(=O)O)cc1OC
CC(C)(C)OC(=O)N(CCc1ccccc1)Cc1cccc(OCc2cccc(NC(=O)/C=C/c3ccccc3)c2)c1
O=C(Nc1cccnc1Cl)c1noc2c1CCc1ccccc1-2
Cc1ccc(CN(C(=O)c2sc3ccccc3c2Cl)C2CCS(=O)(=O)C2)cc1 (configuration not stated)
COc1ccccc1-n1nc(C(=O)Nc2ccc3c(c2)OCO3)c2ccccc2c1=O
C=CCNC(=O)c1ccccc1NC(=O)Nc1ccccc1
COCCN(C(=S)Nc1c(C)cc(C)cc1C)C(C)c1cccnc1 (configuration not stated)
CCOCCCNC(=O)c1ccc(Cn2c(=S)[nH]c3c([nH]c4ccc(OC)cc43)c2=O)cc1
CCOC(=O)Cc1c[nH]c2ccc([N+](=O)[O-])cc12
O=C(/C=C/c1ccccc1)Nc1cc(S(=O)(=O)N2CCOCC2)ccc1N1CCCC1
COc1ccc(N=C2SC(C(=O)O)CC(=O)N2Cc2ccc(OC)c(OC)c2)cc1 (configuration not stated)
CNC(=O)C1CCN(S(=O)(=O)c2c(C)noc2/C=C/c2cccc(OC)c2)CC1
COc1cc(/C=N/NC(=O)c2ccccn2)ccc1OC(=O)c1ccc(Br)cc1
COc1ccc([N+](=O)[O-])cc1/C=N/NC(=O)Cc1ccccc1
C=CCNC(=S)Nc1cccc2[nH]ncc12
O=C(O)c1cn(-c2ccc(F)cc2)c2cc(N3CCNCC3)c(F)cc2c1=O
CN1C2CCC1CC(NS(=O)(=O)c1cc(Cl)c(Cl)cc1Cl)C2 (configuration not stated)
CCCCSc1nc2c(c(=O)[nH]c(=O)n2C)n1CCc1ccccc1
O=C(CCc1nc2ccccc2c(=O)[nH]1)OCC(=O)c1cccc(Cl)c1
COc1ccc(S(=O)(=O)N2CCOCC2)cc1NC(=O)c1ccc2c(c1)OCO2
CCOc1ccc(S(=O)(=O)N2CCCCC2)cc1NC(=O)CN1C(=O)NC(CC)(c2ccccc2)C1=O (configuration not stated)
Cc1c(C)c2c(C)nn(-c3ccccc3)c2[nH]c1=O
CC(C)(C)c1nn2cnnc2n(/N=C/c2cccc3ccccc23)c1=O
CCOC(=O)c1c(N/C=C(\C#N)c2nc(-c3ccc(OC(C)=O)cc3)cs2)sc2c1CCC2
CCc1nc2cc3sc(CC)nc3cc2s1
CC(C)c1ccc(NC(=O)c2snc3ccc(Cl)cc23)cc1
Cc1ccc(C(=O)Nc2nc(C)c(C(=O)Nc3ccc4c(c3)CCC4)s2)cc1
